The source of these data is PubChem BioAssay.

Activity calls are given as the source filed them. No rule for the calls is given here. Where a SMILES comes first, the peptide text is derived from it. The star is where a group is joined. Boc = CC(C)(C)OC(=O)*

For the experiment, the target named is Pantothenate synthetase (Mycobacterium tuberculosis (strain ATCC 25618 / H37Rv)) (UniProt P9WIL5). In words: Recombinant Mtb pantothenate synthetase (PanC) inhibitors, coupled enzyme, confirmatory (AID 375).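 Also: 0% = full reaction with vehicle and 100% = no enzyme background.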 As to conditions: coupled enzyme assay; at 10 µM, hits give high values.
Sequence of Pantothenate synthetase (Mycobacterium tuberculosis (strain ATCC 25618 / H37Rv)) (P9WIL5 whole entry, looked up): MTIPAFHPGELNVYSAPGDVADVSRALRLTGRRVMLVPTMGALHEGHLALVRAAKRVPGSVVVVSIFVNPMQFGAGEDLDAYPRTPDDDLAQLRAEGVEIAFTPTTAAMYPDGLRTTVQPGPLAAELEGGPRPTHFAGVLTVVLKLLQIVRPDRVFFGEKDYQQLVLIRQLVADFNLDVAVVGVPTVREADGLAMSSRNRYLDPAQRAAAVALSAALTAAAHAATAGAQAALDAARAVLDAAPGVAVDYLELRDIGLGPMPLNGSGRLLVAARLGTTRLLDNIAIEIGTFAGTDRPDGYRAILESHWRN
Regarding `Cc1ccc(NCc2nnc(SCC(=O)NCc3ccco3)n2CC2CCCO2)cc1Cl` (stereo not given), the inhibition (usually how much of the control response was suppressed) was 3% (inactive).

In the case of `Cc1ccnc(NC(=O)C2CCC(CNc3c(N4CCCC4)c(=O)c3=O)CC2)c1` (stereo not given), the inhibition is 0% (inactive).

On to `Nc1cc(C(=O)O)ccc1Nc1ccccc1`, for which the inhibition is 0% (inactive).

For `CC(C)C(=O)Nc1ccc2c(c1)nc1n2CCSC1`, the inhibition is 0% (inactive).

On to `CCOCC(O)CS(=O)Cc1ccccc1` (stereo not given), for which the inhibition is 0% (inactive).

Regarding `Cc1ccccc1CN1CCN(C(=O)c2cccc(F)c2)CC1`, the inhibition is 0% (inactive).

Turning to `COc1ccc(N(CC(=O)Nc2cc(C)ccc2C)S(=O)(=O)c2c(C)nn(C)c2C)cc1`, the inhibition was 0% (inactive).

`CCC(C)NC(=O)C1(C)CCC(=O)N1Cc1ccccc1OC` (stereo not given): the inhibition was 10% (inactive).

Regarding `COc1ccccc1C1/C(=C(\O)c2c(C)nc3c(C)cccn23)C(=O)C(=O)N1CCCN(C)C` (stereo not given), the inhibition was 0% (inactive).

As to `CC(=O)N1CCN(C(C)=O)C1c1ccccc1`, the inhibition is 2% (inactive).

As for `CC(C)(C)OC(=O)N1CCCC1C(=O)NC(Cc1ccccc1)C(=O)O` (stereo not drawn) (Boc-Pro-Phe-OH; configuration not given here), the inhibition is 4% (inactive).

In the case of `Cc1cc(C(F)(F)F)nc(NCc2cccnc2)n1`, the inhibition is 0% (inactive).

In the case of `CC1=C(C(=O)N2CCCCC2)C(c2cccs2)C2=C(CCCC2=O)N1` (stereo not given), the inhibition was 0% (inactive).

`O=C(NCCCN1CCCC1=O)c1cccnc1`: the inhibition was 4% (inactive).

With `ON=C1/C(=N\O)CC2(C/C1=N/O)OCCO2`, the inhibition was 0% (inactive).

As to `CCC(C)(NC(=O)c1ccc(=O)[nH]c1)C(=O)NC1CCCC1` (stereo not given), the inhibition is 0% (inactive).

With `Cn1nnnc1SCC1=C(C(=O)O)N2C(=O)[C@@H](NC(=O)[C@H](O)c3ccccc3)[C@H]2SC1`, the inhibition is 0% (inactive).

In the case of `O=C(CCCN1CC=C(n2c(=O)[nH]c3ccccc32)CC1)c1ccc(F)cc1`, the inhibition is 0% (inactive).

Turning to `COc1ccc(-n2cc(-c3ccccc3)c3c(N4CCN(CCO)CC4)ncnc32)cc1`, the inhibition is 0% (inactive).

Turning to `CC(C)(C)c1nnc(NC(=O)C2CCN(c3ncccn3)CC2)s1`, the inhibition is 1% (inactive).

On to `Cc1noc(C)c1C(=O)Nc1ccc(Cl)cc1C(F)(F)F`, for which the inhibition is 4% (inactive).

With `CN(c1ccccc1)C(c1ccc(F)cc1)c1nnnn1CC1CCCO1` (stereo not given), the inhibition was 0% (inactive).

As to `O=C(CN1C(=O)COc2ccccc21)NCCN1CCc2ccccc2C1`, the inhibition was 7% (inactive).

On to `COc1ccc(C(O)C(CN2CCOCC2)c2ccccc2)cc1F` (stereo not given), for which the inhibition is 2% (inactive).

Turning to `CCOC(=O)c1nc2sc3c(c2c(=O)[nH]1)CCCC3`, the inhibition is 0% (inactive).

For `CC(C)(C)n1cnc2cc(NS(=O)(=O)c3ccc(Br)cc3)ccc21`, the inhibition was 7% (inactive).

With `O=C(c1ccco1)N1CCN(C(=O)C2CCN(S(=O)(=O)c3cccc4nsnc34)CC2)CC1`, the inhibition was 10% (inactive).

`COC(=O)C(C)C1Sc2ccccc2NC1=O` (stereo not given): the inhibition is 11% (inactive).

As for `CC(C)CCNC(=O)NC(=O)CSc1nnc(COc2ccccc2Cl)o1`, the inhibition is 7% (inactive).

On to `CCc1nc(SCC(=O)Nc2nccs2)c2oc3ccccc3c2n1`, for which the inhibition was 0% (inactive).

As to `Cc1oc2nc(SCCCC(=O)NCCCO)nc(N)c2c1C`, the inhibition is 2% (inactive).

Regarding `Cc1nc(-c2ccccc2)sc1C(N)=O`, the inhibition is 0% (inactive).

With `CCC(=O)O[C@]1(C(=O)CCl)[C@@H](C)C[C@H]2[C@@H]3CCC4=CC(=O)C=C[C@]4(C)[C@@]3(F)[C@@H](O)C[C@@]21C`, the inhibition is 0% (inactive).

As for `COc1ccc(C(=O)Nn2c(C3CCC3)nc3ccccc3c2=O)c(OC)c1`, the inhibition was 0% (inactive).

Take `COc1ccc(C2C(C(C)=O)=C(O)C(=O)N2C)c(OC)c1` (stereo not given): the inhibition is 0% (inactive).

Regarding `CC(C)CC(OC(=O)c1cccs1)C(=O)NCc1ccco1` (stereo not given), the inhibition was 0% (inactive).

Regarding `CC(=O)c1cnc2cc(-c3ccccc3)nn2c1C`, the inhibition is 0% (inactive).

For `CCOCCCNC(=O)CN1CCN(Cc2ccccc2C)C1=O`, the inhibition was 5% (inactive).

With `Cc1cc(NC(=O)CSc2nccn2-c2ccc(F)cc2)no1`, the inhibition is 5% (inactive).

In the case of `Nc1nc(N)c2nc(-c3ccccc3)c(N)nc2n1`, the inhibition was 0% (inactive).
